# From the supplement of paper PMC4022240
# ± gives the standard deviation.
# T1: HaloTag-ATRX ADD domain (163-292)
# T1 chain: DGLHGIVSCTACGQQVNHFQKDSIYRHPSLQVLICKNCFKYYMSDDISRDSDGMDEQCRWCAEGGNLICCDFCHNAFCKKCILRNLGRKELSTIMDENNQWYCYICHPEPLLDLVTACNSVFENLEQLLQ
# Columns and labels:
# Assay in all cases: peptide microarray binding signal (635 nm), min-max normalized on array (fraction of array maximum); higher = stronger binding
# Conditions in all cases: peptide region: H3 1-13
# [1] = target: T1, HaloTag-ATRX ADD domain (163-292)
# Protocol: (§1)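 Histone 13-mer peptides were synthesized as cellulose conjugates with a C-terminal 20-atom PEG linker and printed in triplicate on nitrocellulose. The sequence given is the unmodified backbone; PTMs (Kme1/2/3, Kac, Sph/Tph, Rme/Rme2a/Rme2s, Rcit) are listed in the label and the 'peptide modifications' condition. Slides were probed at 4 °C for 1 h with biotin-labelled (HQ)5-HaloTag reader fusions (ATRX-ADD, ING2-PHD) then streptavidin-Alexa647, or with rabbit histone antibodies then anti-rabbit Alexa647. The mean 635 nm signal of the triplicate spots was scaled 0-1 between the lowest and highest values on each array.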
# [2] = target: HaloTag-ING2 PHD (mouse Ing2 200-280)
# Protocol: as §1
# [3] = target: anti-H3K4me3 antibody ab8580
# Protocol: as §1
# [4] = target: anti-H3K9me3 antibody ab8898
# Protocol: as §1
# [5] = peptide modifications: H3R2me2s H3T3ph, binder concentration: 1:2,000 dilution
# [6] = peptide modifications: H3R2me2s H3T3ph, binder concentration: 1:10,000 dilution
# [7] = peptide modifications: H3R8me2a H3K9me1, binder concentration: 1:2,000 dilution
# [8] = peptide modifications: H3R8me2a H3K9me1, binder concentration: 1:10,000 dilution
# [9] = peptide modifications: H3R8cit H3K9me2, binder concentration: 1:2,000 dilution
# [10] = peptide modifications: H3R8cit H3K9me2, binder concentration: 1:10,000 dilution
# [11] = peptide modifications: H3R8me1 H3K9me2, binder concentration: 1:2,000 dilution
# [12] = peptide modifications: H3R8me1 H3K9me2, binder concentration: 1:10,000 dilution
# [13] = peptide modifications: H3R8cit, binder concentration: 1:2,000 dilution
# [14] = peptide modifications: H3R8cit, binder concentration: 1:10,000 dilution
# [15] = peptide modifications: H3R2me2s H3K9me2, binder concentration: 1:2,000 dilution
# [16] = peptide modifications: H3R2me2s H3K9me2, binder concentration: 1:10,000 dilution
# [17] = peptide modifications: H3R2me2s, binder concentration: 1:2,000 dilution
# [18] = peptide modifications: H3R2me2s, binder concentration: 1:10,000 dilution
# [19] = peptide modifications: H3R8me2a H3K9ac, binder concentration: 1:2,000 dilution
# [20] = peptide modifications: H3R8me2a H3K9ac, binder concentration: 1:10,000 dilution
# [21] = peptide modifications: H3R8cit H3K9ac, binder concentration: 1:2,000 dilution
# [22] = peptide modifications: H3R8cit H3K9ac, binder concentration: 1:10,000 dilution
# [23] = peptide modifications: H3R8cit H3K9me1, binder concentration: 1:2,000 dilution
# [24] = peptide modifications: H3R8cit H3K9me1, binder concentration: 1:10,000 dilution
binder,measurement,setting,value
ARTKQTARKSTGG [H3 1-13 A Rme2s Tph K Q T A R K S T G G],peptide microarray binding signal,"[1]; peptide modifications: H3R2me2s H3T3ph, binder concentration: 50 nM",0.0063 ± 0.00015
same,peptide microarray binding signal,"[1]; peptide modifications: H3R2me2s H3T3ph, binder concentration: 500 nM",0.0137 ± 0.00078
same,peptide microarray binding signal,"[2]; peptide modifications: H3R2me2s H3T3ph, binder concentration: 10 nM",0.00424 ± 0.00025
same,peptide microarray binding signal,"[2]; peptide modifications: H3R2me2s H3T3ph, binder concentration: 100 nM",0.0153 ± 0.003
same,peptide microarray binding signal,[3]; [5],0.00264 ± 0.0012
same,peptide microarray binding signal,[3]; [6],0.00228 ± 0.00028
same,peptide microarray binding signal,[4]; [5],0.000982 ± 0.00014
same,peptide microarray binding signal,[4]; [6],0.00075 ± 1.6e-05
ARTKQTARKSTGG [H3 1-13 A R T K Q T A Rme2a Kme S T G G],peptide microarray binding signal,"[1]; peptide modifications: H3R8me2a H3K9me1, binder concentration: 50 nM",0.0352 ± 0.0011
same,peptide microarray binding signal,"[1]; peptide modifications: H3R8me2a H3K9me1, binder concentration: 500 nM",0.0882 ± 0.0059
same,peptide microarray binding signal,"[2]; peptide modifications: H3R8me2a H3K9me1, binder concentration: 10 nM",0.033 ± 0.0066
same,peptide microarray binding signal,"[2]; peptide modifications: H3R8me2a H3K9me1, binder concentration: 100 nM",0.0721 ± 0.0073
same,peptide microarray binding signal,[3]; [7],0.00366 ± 0.00063
same,peptide microarray binding signal,[3]; [8],0.00114 ± 3e-05
same,peptide microarray binding signal,[4]; [7],0.00186 ± 0.00023
same,peptide microarray binding signal,[4]; [8],0.00208 ± 7.7e-05
ARTKQTARKSTGG [H3 1-13 A R T K Q T A Rcit Kme2 S T G G],peptide microarray binding signal,"[1]; peptide modifications: H3R8cit H3K9me2, binder concentration: 50 nM",0.0517 ± 0.0042
same,peptide microarray binding signal,"[1]; peptide modifications: H3R8cit H3K9me2, binder concentration: 500 nM",0.0992 ± 0.0018
same,peptide microarray binding signal,"[2]; peptide modifications: H3R8cit H3K9me2, binder concentration: 10 nM",0.0235 ± 0.0016
same,peptide microarray binding signal,"[2]; peptide modifications: H3R8cit H3K9me2, binder concentration: 100 nM",0.0428 ± 0.011
same,peptide microarray binding signal,[3]; [9],0.00302 ± 0.00049
same,peptide microarray binding signal,[3]; [10],0.00177 ± 5e-05
same,peptide microarray binding signal,[4]; [9],0.00248 ± 0.00035
same,peptide microarray binding signal,[4]; [10],0.00277 ± 8.7e-05
ARTKQTARKSTGG [H3 1-13 A R T K Q T A Rme Kme2 S T G G],peptide microarray binding signal,"[1]; peptide modifications: H3R8me1 H3K9me2, binder concentration: 50 nM",0.0149 ± 0.00099
same,peptide microarray binding signal,"[1]; peptide modifications: H3R8me1 H3K9me2, binder concentration: 500 nM",0.0405 ± 0.00097
same,peptide microarray binding signal,"[2]; peptide modifications: H3R8me1 H3K9me2, binder concentration: 10 nM",0.0115 ± 0.00013
same,peptide microarray binding signal,"[2]; peptide modifications: H3R8me1 H3K9me2, binder concentration: 100 nM",0.0224 ± 0.00044
same,peptide microarray binding signal,[3]; [11],0.00179 ± 7.7e-05
same,peptide microarray binding signal,[3]; [12],0.00108 ± 5.7e-05
same,peptide microarray binding signal,[4]; [11],0.00208 ± 0.00038
same,peptide microarray binding signal,[4]; [12],0.0019 ± 6.5e-05
ARTKQTARKSTGG [H3 1-13 A R T K Q T A Rcit K S T G G],peptide microarray binding signal,"[1]; peptide modifications: H3R8cit, binder concentration: 50 nM",0.00727 ± 0.00022
same,peptide microarray binding signal,"[1]; peptide modifications: H3R8cit, binder concentration: 500 nM",0.0196 ± 0.0019
same,peptide microarray binding signal,"[2]; peptide modifications: H3R8cit, binder concentration: 10 nM",0.0125 ± 0.004
same,peptide microarray binding signal,"[2]; peptide modifications: H3R8cit, binder concentration: 100 nM",0.0291 ± 0.013
same,peptide microarray binding signal,[3]; [13],0.000359 ± 9.7e-06
same,peptide microarray binding signal,[3]; [14],0.000456 ± 9.9e-06
same,peptide microarray binding signal,[4]; [13],0.000785 ± 7.6e-05
same,peptide microarray binding signal,[4]; [14],0.000404 ± 4.4e-06
ARTKQTARKSTGG [H3 1-13 A Rme2s T K Q T A R Kme2 S T G G],peptide microarray binding signal,"[1]; peptide modifications: H3R2me2s H3K9me2, binder concentration: 50 nM",0.0159 ± 0.001
same,peptide microarray binding signal,"[1]; peptide modifications: H3R2me2s H3K9me2, binder concentration: 500 nM",0.0381 ± 0.00096
same,peptide microarray binding signal,"[2]; peptide modifications: H3R2me2s H3K9me2, binder concentration: 10 nM",0.0245 ± 0.00098
same,peptide microarray binding signal,"[2]; peptide modifications: H3R2me2s H3K9me2, binder concentration: 100 nM",0.0463 ± 0.005
same,peptide microarray binding signal,[3]; [15],0.0401 ± 0.0015
same,peptide microarray binding signal,[3]; [16],0.0397 ± 0.0042
same,peptide microarray binding signal,[4]; [15],0.0557 ± 0.0055
same,peptide microarray binding signal,[4]; [16],0.0282 ± 0.0014
ARTKQTARKSTGG [H3 1-13 A Rme2s T K Q T A R K S T G G],peptide microarray binding signal,"[1]; peptide modifications: H3R2me2s, binder concentration: 50 nM",0.00815 ± 0.00015
same,peptide microarray binding signal,"[1]; peptide modifications: H3R2me2s, binder concentration: 500 nM",0.0158 ± 0.0003
same,peptide microarray binding signal,"[2]; peptide modifications: H3R2me2s, binder concentration: 10 nM",0.00424 ± 0.00023
same,peptide microarray binding signal,"[2]; peptide modifications: H3R2me2s, binder concentration: 100 nM",0.0168 ± 0.003
same,peptide microarray binding signal,[3]; [17],0.00153 ± 0.0002
same,peptide microarray binding signal,[3]; [18],0.000799 ± 8.3e-06
same,peptide microarray binding signal,[4]; [17],0.00178 ± 0.00012
same,peptide microarray binding signal,[4]; [18],0.00075 ± 1.6e-05
ARTKQTARKSTGG [H3 1-13 A R T K Q T A Rme2a Kac S T G G],peptide microarray binding signal,"[1]; peptide modifications: H3R8me2a H3K9ac, binder concentration: 50 nM",0.0172 ± 0.00041
same,peptide microarray binding signal,"[1]; peptide modifications: H3R8me2a H3K9ac, binder concentration: 500 nM",0.0506 ± 0.0025
same,peptide microarray binding signal,"[2]; peptide modifications: H3R8me2a H3K9ac, binder concentration: 10 nM",0.0458 ± 0.0028
same,peptide microarray binding signal,"[2]; peptide modifications: H3R8me2a H3K9ac, binder concentration: 100 nM",0.0544 ± 0.012
same,peptide microarray binding signal,[3]; [19],0.00338 ± 0.00042
same,peptide microarray binding signal,[3]; [20],0.00285 ± 0.00048
same,peptide microarray binding signal,[4]; [19],0.00364 ± 0.00047
same,peptide microarray binding signal,[4]; [20],0.00179 ± 4.5e-05
ARTKQTARKSTGG [H3 1-13 A R T K Q T A Rcit Kac S T G G],peptide microarray binding signal,"[1]; peptide modifications: H3R8cit H3K9ac, binder concentration: 50 nM",0.00718 ± 9.2e-05
same,peptide microarray binding signal,"[1]; peptide modifications: H3R8cit H3K9ac, binder concentration: 500 nM",0.0143 ± 0.00071
same,peptide microarray binding signal,"[2]; peptide modifications: H3R8cit H3K9ac, binder concentration: 10 nM",0.0183 ± 0.0039
same,peptide microarray binding signal,"[2]; peptide modifications: H3R8cit H3K9ac, binder concentration: 100 nM",0.031 ± 0.01
same,peptide microarray binding signal,[3]; [21],0.0013 ± 3.1e-05
same,peptide microarray binding signal,[3]; [22],0.002 ± 0.0002
same,peptide microarray binding signal,[4]; [21],0.00239 ± 0.00033
same,peptide microarray binding signal,[4]; [22],0.00208 ± 0.00016
ARTKQTARKSTGG [H3 1-13 A R T K Q T A Rcit Kme S T G G],peptide microarray binding signal,"[1]; peptide modifications: H3R8cit H3K9me1, binder concentration: 50 nM",0.0302 ± 0.0019
same,peptide microarray binding signal,"[1]; peptide modifications: H3R8cit H3K9me1, binder concentration: 500 nM",0.0745 ± 0.02
same,peptide microarray binding signal,"[2]; peptide modifications: H3R8cit H3K9me1, binder concentration: 10 nM",0.0223 ± 0.002
same,peptide microarray binding signal,"[2]; peptide modifications: H3R8cit H3K9me1, binder concentration: 100 nM",0.0394 ± 0.013
same,peptide microarray binding signal,[3]; [23],0.00313 ± 0.00015
same,peptide microarray binding signal,[3]; [24],0.00217 ± 9.9e-05
same,peptide microarray binding signal,[4]; [23],0.00225 ± 0.00023
same,peptide microarray binding signal,[4]; [24],0.00185 ± 5.2e-05
